About 79,000 compounds went through this panel and 15% of them were active in at least one assay; those are over-represented in the sample as a whole. Activity calls are given as the source filed them. Cut-off read from the data, not from the text of the source: active = growth inhibition above about 70%; inactive = the rest.
Experiments:
[1] = NCI Yeast Anticancer Drug Screen. Data for the rad50 strain (AID 155);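 note: 0% = growth of vehicle-only cultures of the same strain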; details: S. cerevisiae rad50 strain growth inhibition, active compounds read high
Method in brief: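 Yeast carrying a defined DNA repair defect were exposed to test compounds, and growth was compared with vehicle-treated controls to give percent inhibition.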

[2] = NCI Yeast Anticancer Drug Screen. Data for the mec2-1 strain (AID 157); details: S. cerevisiae mec2-1 strain, active compounds read high
Method in brief: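 Mutant yeast (mec2-1) grown with compound; growth inhibition relative to vehicle control reported.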

[3] = NCI Yeast Anticancer Drug Screen. Data for the sgs1 mgt1 strain (AID 161);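 note: 0% = growth of cultures given vehicle only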; details: S. cerevisiae sgs1 mgt1 strain, active compounds read high
Method in brief: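 This yeast growth screen uses a strain with defined DNA-repair lesions; compound-treated growth is compared with vehicle-treated growth.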

[4] = NCI Yeast Anticancer Drug Screen. Data for the cln2 rad14 strain (AID 165);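 note: 0% = growth equal to vehicle treated cultures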; details: S. cerevisiae cln2 rad14 strain, active compounds read high
Method in brief: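 Readout is yeast growth inhibition versus vehicle-treated controls, using a strain with cln2 and rad14 alterations exposed to compound.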

[5] = NCI Yeast Anticancer Drug Screen. Data for the bub3 strain (AID 167); details: S. cerevisiae bub3 mutant strain, active compounds read high
Method in brief: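 Compounds were applied to a genetically altered yeast strain carrying a cell-cycle control defect. Growth inhibition was scored against vehicle-treated controls.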

[6] = NCI Yeast Anticancer Drug Screen. Data for the mlh1 rad18 strain (AID 175); details: S. cerevisiae mlh1 rad18 strain growth inhibition, active compounds read high
Method in brief: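 Genetically defined yeast (DNA repair-deficient) exposed to compounds; growth inhibition determined relative to vehicle.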

[7] = at 5.0 µM (retest, dose inferred, filed as 0.5)
[8] = at 50.0 µM (retest, dose inferred, filed as 5.0)

Measured: growth inhibition

C[CH2][Hg]
active: [1]; [7] 98% | [1]; [8] 99% | [1]; at 50.0 µM 99.1% | [2]; [7] 100% | [2]; [8] 99% | [2]; at 50.0 µM 99.5% | [3]; [7] 99% | [3]; [8] 99% | [4]; [7] 99% | [4]; [8] 100% | [5]; [7] 99% | [5]; [8] 99% | [5]; at 50.0 µM 99.2% | [6]; [7] 94% | [6]; [8] 99%
inactive: [3]; at 50.0 µM 57.1% | [4]; at 50.0 µM 59.3% | [6]; at 50.0 µM 52.2%

COc1cc(OC)c(/C=C(\C)[N+](=O)[O-])cc1Br
active: [1]; at 50.0 µM 96.5% | [2]; at 50.0 µM 84.9% | [3]; at 50.0 µM 88% | [5]; at 50.0 µM 92.2% | [6]; at 50.0 µM 98.7%
inactive: [1]; [7] 1% | [1]; [8] 1% | [2]; [7] 3% | [2]; [8] 3% | [3]; [7] 2% | [3]; [8] -16% | [4]; [7] 3% | [4]; [8] 0% | [4]; at 50.0 µM 66.2% | [5]; [7] -1% | [5]; [8] 0% | [6]; [7] 2% | [6]; [8] 1%

NC(=O)c1cc([N+](=O)[O-])c(Cl)c([N+](=O)[O-])c1
active: [1]; [8] 89% | [1]; at 50.0 µM 88.2% | [2]; [8] 84% | [2]; at 50.0 µM 86.3% | [3]; [8] 98% | [3]; at 50.0 µM 89% | [4]; [8] 97% | [5]; [8] 97% | [5]; at 50.0 µM 88.5% | [6]; [8] 85% | [6]; at 50.0 µM 88.7%
inactive: [1]; [7] 50% | [2]; [7] 62% | [3]; [7] 38% | [4]; [7] 36% | [4]; at 50.0 µM 56.5% | [5]; [7] 49% | [6]; [7] 57%

NC1=NC(=O)N2CC12 (configuration not stated)
inactive: [1]; [7] 30% | [1]; [8] 36% | [1]; at 50.0 µM 48.5% | [2]; [7] 13% | [2]; [8] 7% | [2]; at 50.0 µM -9.3% | [3]; [7] 25% | [3]; [8] 16% | [3]; at 50.0 µM 8.2% | [4]; [7] 20% | [4]; [8] 15% | [4]; at 50.0 µM 11.4% | [5]; [7] 21% | [5]; [8] 18% | [5]; at 50.0 µM 7% | [6]; [7] 29% | [6]; [8] 52% | [6]; at 50.0 µM 6.4%

CC1=C(CC/C(C)=C/CCC2(C)CCC([C@H](C)C(=O)O)OO2)C(C)(C)CCC1 (some centres not stated) (tested in a mixture with another compound)
active: [1]; [8] 97% | [1]; at 50.0 µM 90.2% | [2]; [8] 97% | [2]; at 50.0 µM 93% | [3]; [8] 96% | [3]; at 50.0 µM 93% | [4]; [8] 97% | [4]; at 50.0 µM 90.5% | [5]; [8] 97% | [5]; at 50.0 µM 92.2% | [6]; [8] 96% | [6]; at 50.0 µM 91.3%
inactive: [1]; [7] 18% | [2]; [7] 39% | [3]; [7] 52% | [4]; [7] 46% | [5]; [7] 9% | [6]; [7] 51%

O=C1C=C(Cl)C(=O)C(Cl)=C1
inactive: [1]; [7] 15% | [2]; [7] 23% | [3]; [7] 7% | [4]; [7] 0% | [5]; [7] 10% | [6]; [7] 20%
active: [1]; [8] 99% | [1]; at 50.0 µM 99.4% | [2]; [8] 99% | [2]; at 50.0 µM 99.3% | [3]; [8] 99% | [3]; at 50.0 µM 99.5% | [4]; [8] 95% | [4]; at 50.0 µM 91.5% | [5]; [8] 99% | [5]; at 50.0 µM 99.3% | [6]; [8] 99% | [6]; at 50.0 µM 99.4%

CC12CCC3C(CC=C4CC(SC(=N)N)CCC43C)C1CCC2=O (configuration not stated)
inactive: [1]; [7] 0% | [1]; [8] 33% | [1]; at 50.0 µM 67.3% | [2]; [7] 5% | [2]; [8] 51% | [2]; at 50.0 µM 48.3% | [3]; [7] 21% | [4]; [7] 9% | [4]; [8] 19% | [4]; at 50.0 µM 59.7% | [5]; [7] 11% | [5]; [8] 50% | [5]; at 50.0 µM 66.8% | [6]; [7] 8% | [6]; [8] 31% | [6]; at 50.0 µM 59.6%
active: [3]; [8] 72% | [3]; at 50.0 µM 75.5%

O=S(=O)(CCBr)CCBr
active: [1]; at 50.0 µM 88.3% | [2]; at 50.0 µM 84.2% | [3]; [8] 89% | [3]; at 50.0 µM 88.4% | [4]; [7] 92% | [4]; [8] 93% | [5]; [7] 80% | [5]; [8] 94% | [5]; at 50.0 µM 83.2% | [6]; at 50.0 µM 85.2%
inactive: [1]; [7] 51% | [1]; [8] 68% | [2]; [7] 43% | [2]; [8] 56% | [3]; [7] 66% | [4]; at 50.0 µM 41.9% | [6]; [7] 33% | [6]; [8] 57%

O=[N+]([O-])c1ccc([N+](=O)[O-])c2nsnc12
active: [1]; [7] 98% | [1]; [8] 97% | [1]; at 50.0 µM 99.5% | [2]; [7] 90% | [2]; [8] 98% | [2]; at 50.0 µM 99.5% | [3]; [8] 99% | [3]; at 50.0 µM 99.3% | [4]; [7] 77% | [4]; [8] 98% | [4]; at 50.0 µM 99.3% | [5]; [7] 98% | [5]; [8] 98% | [5]; at 50.0 µM 99.2% | [6]; [7] 79% | [6]; [8] 97% | [6]; at 50.0 µM 99%
inactive: [3]; [7] 48%

Source: PubChem BioAssay (NCI)
